The results in this text go back to PubChem BioAssay (Tox21).

Structures are written as SMILES. Values without a mark were called inactive. Records with an inconclusive call do not appear. Activity calls are given as the source filed them. Unless noted, the call rests on the fitted dose curve; in most records, active means well fitted curve in the direction sought with a large enough effect in the repeat runs; inconclusive means weak or mixed curves; inactive means no such curve, though single readings can be large; an effect the other way counts as inactive or inconclusive.

Test [1] can be described thus: qHTS assay for small molecule agonists of the p53 signaling pathway (AID 651631; calls by dose curve; further: nearly all actives have a fitted effect of over 15% in size). An outline of the steps:
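p53RE-bla HCT-116 cells; compounds 16 h, 37 °C; LiveBLAzer B/G FRET substrate 2 h RT; fluorescence intensity read-out, qHTS format.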

The nature of test [2]: qHTS assay for small molecules that induce genotoxicity in human embryonic kidney cells expressing luciferase-tagged ATAD5 (AID 651632). Further: nearly all actives have a fitted effect of over 15% in size. Further: potency means the concentration at half of the fitted maximal effect. In a few lines:
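Cells were seeded at 2,000 per well, dosed with compound, and incubated 16 hr at 37C in 5% CO2. Luciferase activity was then quantified after a 30 min room-temperature incubation with Amplite.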

The nature of test [3]: qHTS assay for small molecule agonists of the p53 signaling pathway - cell viability (AID 651633; calls by dose curve;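 further: p53RE-bla HCT reporter cells with a stable beta-lactamase p53 reporter; series mostly up to about 83 µM; nearly all actives have a fitted effect of over 30% in size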). An outline of the steps: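 Viability counter-read: CellTiter-Glo luminescence (30 min, room temperature) in the same p53RE-bla plates. These plates had been exposed to compounds for 16 h at 37 C.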
Test [4] can be described thus: qHTS assay for small molecules that induce genotoxicity in human embryonic kidney cells expressing luciferase-tagged ATAD5 - cell viability (AID 651634; calls by dose curve; further: nearly all actives have a fitted effect of over 25% in size). An outline of the steps: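 Cells (HEK293T, luciferase-tagged ATAD5) are seeded at 2,000 per well, dosed with compound or DMSO vehicle, and incubated 15.5 hr at 37C and 5% CO2. CellTiter-Fluor is added for 30 min before fluorescence is measured.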

The nature of test [5]: qHTS assay for small molecule disruptors of the mitochondrial membrane potential - cell viability (AID 720634; calls by dose curve;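 further: human HepG2 liver cancer cells; series mostly up to about 83 µM; nearly all actives have a fitted effect of over 20% in size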). In a few lines: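 Cytotoxicity was measured by ATP quantitation in HepG2 wells that had first been treated with compound for 1 hr and stained with m-MPI dye; CellTiter-Glo incubation was 30 min at room temperature.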
Test [6] in a line: qHTS assay for small molecule disruptors of the mitochondrial membrane potential (AID 720635). In a few lines: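 Mitochondrial membrane potential tracked with Mito-MPS dye, red aggregates (ex 540/em 590 nm) against green monomers (ex 490/em 535 nm). Compound treatment 1 hr at 37C, dye 30 min in HepG2.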
Test [7] in a line: qHTS assay to test for compound auto fluorescence at 590 nm (red) in HepG2 cells (AID 720674). In a few lines:
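Red autofluorescence (Ex/Em 540/590 nm, Rose Bengal sodium equivalents) was measured in HepG2 cells, 2,000 per well in MEM plus 10% FBS, plated overnight at 37 C. Readings were taken 1 hr after adding 23 nL compound or DMSO, at 37 C and 5% CO2.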

The nature of test [8]: qHTS assay to test for compound auto fluorescence at 535 nm (green) in HepG2 cells (AID 720675).
The nature of test [9]: qHTS assay to test for compound auto fluorescence at 460 nm (blue) in HEK293 cells (AID 720678). An outline of the steps: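 HEK293 cells (2,000 per well, medium with 10% dialyzed FBS) attached for 4-5 hr at 37C, then received compound and stood overnight at 37C, 5% CO2. Blue fluorescence was read at Ex/Em 405/460 nm and expressed relative to triamterene.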
A short description of test [10]: qHTS assay to test for compound auto fluorescence at 590 nm (red) in HEK293 cells (AID 720679). In a few lines:
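HEK293 cells (2,000/well, medium with 10% dialyzed FBS) attached for 4-5 hr at 37C, received 23 nL compound and were incubated overnight at 37C, 5% CO2. Red fluorescence was then read at 540/590nm Ex/Em, referenced to Rose Bengal sodium.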
On the % scale 0 is the no-effect control and ±100 the full control effect.

For the compound `C[C@@H]1NC(=O)[C@@H](N)CNC(=O)[C@H](C2CCNC(N)=N2)NC(=O)/C(=C/NC(N)=O)NC(=O)[C@H](CNC(=O)C[C@@H](N)CCCN)NC1=O` (some centres undefined), the Potency result in test [1], in test [2] and in [6] was “inactive” in each case. In addition, the compound was called inactive in test [3], in test [4], in test [5], in [7], in test [8] and in [9]. Further, the compound was called inactive in [10].

For `CCCCC(CC)COC(=O)CC#N` (centres undefined), the Potency entry in [1], in test [2] and in [6] was “inactive” throughout. Further, the outcome in [3], in test [4], in test [5], in test [7], in test [8] and in test [9] was inactive. For the same compound, the result in test [10] was inactive.

In the case of `OCCC(F)(F)C(F)(F)C(F)(F)C(F)(F)C(F)(F)C(F)(F)F`, the Potency result in test [1], in [2] and in [6] was “inactive” throughout. The compound was classed as inactive in test [3], in [4], in test [5], in test [7], in test [8] and in [9]. For the same compound, the result in [10] was inactive.

In the case of `CCCCN=C(N)N=C(N)N`, the Potency result in [1], in [2] and in test [6] was “inactive” throughout. For the same compound, the compound was classed as inactive in test [3], in [4], in test [5], in test [7], in [8] and in test [9]. Further, in test [10], the outcome was inactive.

For `CCCCCCCCOCCC#N`, the Potency entry in test [1], in test [2] and in test [6] was “inactive” in each case. The compound was classed as inactive in test [3], in test [4], in test [5], in test [7], in [8] and in test [9]. Further, the compound was called inactive in test [10].

`CC(O)CCCCn1c(=O)c2c(ncn2C)n(C)c1=O` (centres undefined): the Potency result in test [1], in test [2] and in test [6] was “inactive” throughout. Besides, the result in test [3], in [4], in test [5], in test [7], in test [8] and in test [9] was inactive. Besides, in test [10], the call was inactive.

Regarding `Cc1ccc(N)nc1`, the Potency result in test [1], in test [2] and in [6] was “inactive” each time. The outcome in [3], in test [4], in test [5], in [7], in test [8] and in test [9] was inactive. The result in [10] was inactive.

As to `CN(C)CCc1c[nH]c2ccc(CS(=O)(=O)N3CCCC3)cc12`, the Potency entry in test [1], in [2] and in [6] was “inactive” each time. In addition, the outcome in test [3], in test [4], in test [5], in test [7], in [8] and in test [9] was inactive. For the same compound, the outcome in test [10] was inactive.

Turning to `C[C@@H]1CC[C@@]2(OC1)O[C@H]1C[C@H]3[C@@H]4CC[C@H]5C[C@@H](O)CC[C@]5(C)[C@H]4CC(=O)[C@]3(C)[C@H]1[C@@H]2C`, the Potency result in test [1], in test [2] and in test [6] was “inactive” each time. Also, the result in [3], in test [4] and in test [5] was inactive. In addition, the fluorescence, relative to Rose Bengal in [7] was -1.11% [at 18.6 µM]. Further, in test [8], the fluorescence, % of fluorescein control was -0.248% [at 18.6 µM]. The fluorescence, % of triamterene in test [9] was 0.0136% [at 18.6 µM]. In addition, in test [10], the fluorescence, % of fluorescent control is 0.373% [at 18.6 µM].

For the compound `COc1ccc2cc(CCC(C)=O)ccc2c1`, the Potency result in [1] and in [6] was “inactive” throughout. In test [2], the Potency is 4.52 µM (active). Moreover, the result in test [3], in test [4] and in [5] was inactive. Besides, the fluorescence, relative to Rose Bengal in test [7] is -0.0879% [at 18.6 µM]. Further, the fluorescence, % of fluorescein control in [8] is -0.11% [at 18.6 µM]. Also, the fluorescence, % of triamterene in test [9] is 0.0581% [at 18.6 µM]. Also, in [10], the fluorescence, % of fluorescent control is 0.875% [at 18.6 µM].

As for `C[n+]1ccccc1/C=N/O`, the Potency result in [1], in test [2] and in [6] was “inactive” throughout. The compound was classed as inactive in test [3], in [4] and in test [5]. Besides, the fluorescence, relative to Rose Bengal in [7] was 0.247% [at 18.6 µM]. Besides, in test [8], the fluorescence, % of fluorescein control is -0.126% [at 18.6 µM]. In addition, the fluorescence, % of triamterene in test [9] was -0.0874% [at 18.6 µM]. For the same compound, the fluorescence, % of fluorescent control in test [10] is -1.07% [at 18.6 µM].

For the compound `COCCCOc1cc(C[C@@H](C[C@H](N)[C@@H](O)C[C@H](C(=O)NCC(C)(C)C(N)=O)C(C)C)C(C)C)ccc1OC`, the Potency entry in test [1], in test [2] and in [6] was “inactive” each time. The outcome in test [3], in test [4], in test [5], in test [7], in [8] and in [10] was inactive.

Turning to `CCCCCCCCCCCCCC(=O)OCC`, the Potency entry in test [1], in test [2] and in [6] was “inactive” each time. In addition, the outcome in test [3], in test [4], in test [5], in [7], in test [8] and in test [9] was inactive. Besides, the result in test [10] was inactive.

For the compound `CC(=O)SC[C@@H](C)C(=O)N1CCC[C@H]1C(=O)N[C@@H](Cc1ccccc1)C(=O)O`, the Potency result in test [1] and in test [2] was “inactive” each time. The call in [3], in [4], in [5], in [7], in test [8] and in [9] was inactive. The call in test [10] was inactive.

As for `C=CC(=O)OCC[N+](C)(C)C`, the Potency result in test [1] and in test [2] was “inactive” each time. Further, the outcome in [3], in test [4], in test [5], in [7], in test [8] and in test [9] was inactive. Moreover, the compound was called inactive in [10].

Regarding `N[C@H]1C(O)O[C@H](CO)[C@@H](O)[C@@H]1O` (some centres undefined), the Potency entry in test [1], in test [2] and in test [6] was “inactive” throughout. The call in test [3], in test [4], in test [5], in test [7], in test [8] and in test [10] was inactive.

With `O=C(O)COc1ccc2ccccc2c1`, the Potency entry in [1], in [2] and in test [6] was “inactive” each time. For the same compound, the compound was classed as inactive in test [3], in test [4], in test [5], in test [7], in test [8] and in test [10].

Take `Cc1ccc(O)c([N+](=O)[O-])c1`: the Potency result in test [1], in [2] and in [6] was “inactive” throughout. Also, the outcome in test [3], in [4], in test [5], in test [7], in [8] and in [9] was inactive. The call in test [10] was inactive.

Turning to `CC(C)c1cc(C(C)C)cc(C(C)C)c1`, the Potency result in test [1], in test [2] and in test [6] was “inactive” in each case. For the same compound, the result in test [3], in [4], in test [5], in [7], in [8] and in test [10] was inactive.

Regarding `CC(C)(C)OC=O`, the Potency entry in [1] and in test [2] was “inactive” each time. The compound was called inactive in test [3], in test [4], in test [5], in test [7], in [8] and in [9]. Further, the outcome in test [10] was inactive.

As to `COC(=O)c1ccccc1Cl`, the Potency result in [1] and in [2] was “inactive” each time. Moreover, the compound was called inactive in test [3], in [4], in test [5], in test [7], in [8] and in [9]. Further, in test [10], the result was inactive.

As for `Nc1ccc(C(=O)NCC(=O)O)cc1`, the Potency result in test [1] and in test [2] was “inactive” throughout. The outcome in [3], in test [4] and in test [5] was inactive. For the same compound, the fluorescence, relative to Rose Bengal in [7] was 0.477% [at 18.6 µM]. Further, in [8], the fluorescence, % of fluorescein control was 0.0596% [at 18.6 µM]. The fluorescence, % of triamterene in test [9] was -0.0255% [at 18.6 µM]. Moreover, the fluorescence, % of fluorescent control in [10] was -0.524% [at 18.6 µM].

As to `CCCCCCCCCCCBr`, the Potency entry in test [1] and in test [2] was “inactive” throughout. The result in [3], in [4], in test [5], in test [7], in test [8] and in test [9] was inactive. In test [10], the compound was called inactive.

With `CN(C)CCc1c[nH]c2ccc(C[C@H]3COC(=O)N3)cc12`, the Potency result in test [1] and in test [2] was “inactive” in each case. In addition, the call in test [3], in test [4], in test [5], in [7], in [8] and in test [9] was inactive. The compound was classed as inactive in test [10].
